Bioassay records: PubChem, National Center for Advancing Translational Sciences (NCATS)
Most compounds without a hit are left out; they make up all but 16% or so of the library.
DT40 TDP1 no CPT: qHTS for Inhibitors of human tyrosyl-DNA phosphodiesterase 1 (TDP1): qHTS in cells in absence of CPT; 420,000 tested, 15% active; DT40 Tdp1-/- hTDP1 cells, no CPT, ATP luminescence, 48 h; Potency, µM (highest dose often 46.2 µM), without a hit: top-dose activity change, negative = growth inhibition, actives largely listed as inhibitors; AID 686978, 2013; also: potency is read from the fitted curve at half-maximal effect; % is scaled to controls: 0 for no effect and ±100 for the full control effect; nearly all actives have a fitted effect of over 55% in size
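Compound effects on proliferation are scored in DT40 Tdp1-/-;hTDP1 cells in the absence of CPT. ATP levels (CellTiter-Glo luminescence) are recorded after a ≥48 hr, 37 °C incubation.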
miR-21 act: qHTS Assay for Modulators of miRNAs and/orActivators of miR-21. AID 2288, 2010. 340,000 tested, under 10 active. Potency, µM (top dose mostly 38.3 µM), for inactives: at the highest dose activity change, positive = activation, usual class: activators. HeLa miR-21 FLuc reporter, luciferase, 48 h;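 also: % of control where 0% means no effect; miR-21 action dims this reporter so a rising signal means less miR-21 action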
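HeLa miR-21-FLuc reporter line, endogenous miR-21; 2000 cells/well in DMEM/10% FBS; compound titration up to ~40uM final, 48 h, 37 degree Celsius; luciferase detection reagent, 15 min lysis, CCD luminescence.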
TDP1 cell CPT: qHTS for Inhibitors of human tyrosyl-DNA phosphodiesterase 1 (TDP1): qHTS in cells in presence of CPT. chicken DT40 Tdp1-/-;hTDP1 cells + 20 nM CPT, ATP luminescence, 48 h. 420,000 tested, 12% active. Potency, µM (highest dose often 46.2 µM), inactives show at the top dose activity change, negative = growth inhibition, most hits filed as inhibitors. AID 686979, 2013; also: potency is read from the fitted curve at half-maximal effect; % is scaled to controls: 0 for no effect and ±100 for the full control effect; nearly all actives have a fitted effect of over 55% in size
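Chicken DT40 Tdp1-/- cells stably complemented with human TDP1 were seeded at 400 cells/well in medium containing 20 nM camptothecin, exposed to pin-transferred compounds, and grown at 37 °C for at least 48 hr. Viability was read as ATP luminescence.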
uPA generation: qHTS for Inhibitors of Cell Surface uPA Generation; cell surface uPA generation assay, qHTS; Potency, µM (top dose mostly 38.3 µM), without a hit: at the highest dose activity change, negative = inhibition, most hits filed as inhibitors; 330,000 tested, 0.31% active; AID 540303, 2011; active = well fitted inhibition curve with a large enough effect; inconclusive = small, poorly fitted or top-dose-only effect; inactive = no such curve, though single readings can be large or run the other way; tested in mouse RAW 264.7 cells; also: potency is read from the fitted curve at half-maximal effect; % is scaled to controls: 0 for no effect and ±100 for the full control effect; nearly all actives have a fitted effect of over 55% in size
TDP1 block: qHTS Assay for Inhibitors of Tyrosyl-DNA Phosphodiesterase (TDP1) | recombinant TDP1, AlphaScreen DNA substrate cleavage | Potency, µM (top dose mostly 130 µM), for inactives: at the highest dose activity change, negative = inhibition, actives largely listed as inhibitors | 350,000 tested, 0.28% active | Tyrosyl-DNA phosphodiesterase 1 (Homo sapiens), Q9NUW8; also: potency is read from the fitted curve at half-maximal effect; % is scaled to controls: 0 for no effect and ±100 for the full control effect; nearly all actives have a fitted effect of over 40% in size
Target sequence (Q9NUW8 whole entry, looked up): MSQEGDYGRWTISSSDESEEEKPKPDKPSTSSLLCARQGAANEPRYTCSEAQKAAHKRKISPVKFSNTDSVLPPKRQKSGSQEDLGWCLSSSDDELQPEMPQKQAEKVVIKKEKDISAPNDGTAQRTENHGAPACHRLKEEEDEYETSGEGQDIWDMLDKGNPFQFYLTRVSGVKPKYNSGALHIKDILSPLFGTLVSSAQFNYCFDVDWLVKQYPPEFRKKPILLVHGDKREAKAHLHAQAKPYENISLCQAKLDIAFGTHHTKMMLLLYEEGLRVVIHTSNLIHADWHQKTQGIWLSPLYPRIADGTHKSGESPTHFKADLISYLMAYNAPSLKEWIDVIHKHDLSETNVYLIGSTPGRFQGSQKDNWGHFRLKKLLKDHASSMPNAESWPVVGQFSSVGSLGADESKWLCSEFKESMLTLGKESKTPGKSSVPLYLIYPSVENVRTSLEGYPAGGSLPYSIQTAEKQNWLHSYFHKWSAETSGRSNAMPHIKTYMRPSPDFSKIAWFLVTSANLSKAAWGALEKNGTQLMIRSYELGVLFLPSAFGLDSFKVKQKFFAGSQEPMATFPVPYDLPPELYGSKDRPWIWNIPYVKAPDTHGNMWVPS
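Tdp1 1 nM final; 15 min RT w/ cpd; substrate 15 nM, 5 min; beads 10 ug/ml, 10 min; AlphaScreen read. Neg ctrl: no enzyme.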
The depositor's hits bear a star; ? = inconclusive; nt = no result shown; [ ] = dose if it differs, or a comment. Unless noted, calls follow the shape of the dose curve; as a rule, active = well fitted curve in the direction sought with a large enough effect; inconclusive = small, poorly fitted or top-dose-only effect, or another doubt; inactive = no such curve, though single readings can be large; an effect the other way counts as inactive or inconclusive.

SMILES	DT40 TDP1 no CPT	miR-21 act	TDP1 cell CPT	uPA generation	TDP1 block
CCOc1ccc(CCNS(=O)(=O)c2c(C)n[nH]c2C)cc1OCC	-18%	0%	21µM*	-1%	2%
CC(C)NC(=O)N(C)C[C@H]1Oc2c(NC(=O)Cc3ccccc3)cccc2C(=O)N([C@H](C)CO)C[C@@H]1C	-7%	nt	-13%	7%	1%
Cc1ccc2c(C)nc(N/C(N)=N/S(=O)(=O)c3ccccc3)nc2c1	-21%	-16%	-21%	0%	-5%
COc1ccc(C(=O)NCCS(=O)(=O)N2CCN(Cc3ccccc3)CC2)cc1	29µM*	nt	-20%	-6%	nt
COc1ccc(CNC(=O)COC(=O)CC2CC3CCC2C3)cc1OC (stereo not given)	?	-5%	-7%	3%	-2%
COc1ccc(C(=O)OCc2cc(=O)n3c(C)csc3n2)cc1F	?	nt	?	6%	0%
O=S(=O)(NCc1ccccc1)c1ccc2[nH]c3c(c2c1)CCCCC3	21µM*	?	?	nt	10%
Oc1cc(O)cc(-c2cc3ccc(O)cc3o2)c1	?	nt	-2%	-7%	nt
CCCSc1nn2c(=O)c3ccccc3nc2s1	-22%	-48%	18µM*	-7%	0%
COc1cccc(CNC(=O)CCCCCNC(=O)N2CCn3c2nc2ccccc23)c1	-28%	-2%	16µM*	4%	2%
O=C(Nc1ccc(N2CCCC2)c(Cl)c1)c1ccco1	?	-13%	?	?	8%
CCOC(=O)c1c(C)[nH]c(C)c1C(=O)COC(=O)c1c(OC)cccc1OC	?	-9%	-24%	9%	-2%
Cc1cc(Cl)c(S(=O)(=O)NC(C(=O)O)C(C)C)cc1OCC(=O)NC1CCCCC1 (stereo not given)	-5%	0%	3%	-3%	-2%
O=C(Nc1nonc1NC(=O)c1cccs1)c1cccs1	23µM*	26%	26µM*	-10%	3%
O=c1[nH]c(SCc2nc3c(cnn3-c3ccccc3)c(=O)[nH]2)nc2ccccc12	21µM*	-11%	?	-14%	-3%
CCOC(=O)c1c(C)oc2c1c(C=NCc1ccccn1)c(O)c1ccccc12	1.2µM*	1%	0.92µM*	12%	13%
COc1cc2c(cc1OC)CN(C(=O)c1cc3ccccc3oc1=O)CC2	12µM*	7%	10µM*	-6%	3%
C[C@H]1CN=C(N(C)C)N1CCCC1CCCC1	12µM*	nt	16µM*	-29%	-6%
Cn1c(=O)c2c(ncn2CC(=O)OCC(=O)c2ccc(Br)cc2)n(C)c1=O	26µM*	nt	16µM*	nt	nt
COc1ccc2sc(N(CCCN(C)C)C(=O)c3ccc(S(=O)(=O)N4CCc5ccccc5C4)cc3)nc2c1	4.6µM*	nt	4.1µM*	-13%	10%
CCOc1ccc(OCC)c(Nc2cc(C)nc3nc(-c4ccco4)nn23)c1	nt	2%	nt	nt	-4%
CC(=O)N1c2ccc(S(=O)(=O)N3CCCC3C(=O)Nc3cccc(F)c3)cc2CC1C (stereo not given)	?	16%	16µM*	?	nt
CCOC(=O)[C@]12CCC=C1N(Cc1ccco1)C(=O)[C@H](CC(=O)NCCCOC)C2	-24%	nt	1%	nt	nt
C[C@H]1CN=C(N(C)C)N1CCC1CCCCC1	16µM*	nt	?	-20%	0%
COc1ccc(NC(=O)C2CCCN(S(C)(=O)=O)C2)cc1 (stereo not given)	0%	0%	17%	2%	nt
SMILES	DT40 TDP1 no CPT	miR-21 act	TDP1 cell CPT	uPA generation	TDP1 block
CCCN1CCCc2cc(CN(CCCN3CCOCC3)C(=O)Nc3ccc(OCC)cc3)ccc21	?	3%	26µM*	nt	0%
Cc1ccc(-n2nc(C(=O)N3CCOCC3)cc2-c2ccc(Cl)cc2)cc1	?	-6%	?	-6%	-1%
CCOc1ccc(S(=O)(=O)N2CCCC(C(=O)N3CCCC3)C2)cc1 (stereo not given)	?	-4%	-4%	26%	2%
CCCCCC1=C(C(=O)OC)C(C(=O)OCC)N(S(=O)(=O)C(F)(F)F)c2ccccc21 (stereo not given)	21µM*	nt	?	6%	-8%[56.1 µM]
O=C(N/N=C/c1ccccn1)c1cc(-c2ccncc2)nc2ccccc12	?	11%	?	7%	11%
CCc1ccc(CN(C)C(=O)c2cc(COc3ccc(OC)cc3Cl)on2)nc1	29µM*	-42%	?	-4%	1%
COc1cccc(C(=O)Oc2c(CN3CCOCC3)cc(Cl)c3cccnc23)c1	0.82µM*	?	0.73µM*	-11%	7%
CC(=O)Nc1cccc(C(=O)OCc2ccccc2)c1	-3%	-36%	-8%	-1%	7%
COc1ccccc1NC1=C(N2CCCCC2)C(=O)c2ccccc2C1=O	1.8µM*	?	2.1µM*	-10%	1%
Cc1ccc(OCCCC(=O)NNC(=O)c2ccccn2)cc1	5.8µM*	nt	6.5µM*	?	1%
CN1C/C(=C/c2ccc(B(O)O)cc2)C(=O)/C(=C/c2ccc(B(O)O)cc2)C1	nt	nt	nt	nt	4%
CCOC(=O)N1CCN(S(=O)(=O)c2ccc(OCC)cc2)CC1	-27%	0%	?	-14%	3%
Cc1ccc(S(=O)(=O)C2(C(=O)NCc3ccccc3Cl)CC2)cc1	3%	-2%	?	-1%	nt
Cc1ccc(CN2CCN(CC(=O)N/N=C/c3c[nH]c4ccccc34)CC2)cc1	-17%	-6%	5%	26%	3%
Cc1c(C(=O)N(C)Cc2nc3ccccc3c(=O)[nH]2)oc2ccccc12	23µM*	nt	?	-9%	2%
O=C(c1ccco1)N1CCN(S(=O)(=O)c2cccc(Cl)c2)CC1	-3%	-3%	6%	1%	nt
O=[N+]([O-])c1cc(Cl)ccc1N1CCCC1	-36%	-1%	-10%	-3%	10%
CC1(C)Cc2c(C#N)c(N)n(-c3ccccc3)c(=S)c2CO1	-22%	-9%	2%	-3%	5%
COc1ccccc1CNC(=O)CC(c1ccc(F)cc1)N1Cc2ccccc2C1=O (stereo not given)	23µM*	?	?	nt	0%
CCn1c(NCc2ccc(OC)cc2)nc2ccccc21	?	-38%	-14%	-3%	0%
O=C(COCc1cc(-c2ccc3c(c2)OCO3)on1)NCc1ccccc1Cl	?	-13%	-26%	nt	4%
COc1cc(NC(=O)CCC(=O)Nc2ccc3nc(N4CCOCC4)cc(C)c3c2)cc(OC)c1OC	?	-5%	0%	3%	14%
N#C/C(=C\c1ccc(N2CCOCC2)c([N+](=O)[O-])c1)c1nc2ccccc2[nH]1	15µM*	-26%	26µM*	-9%	14%
Cc1ccc(-n2[nH]c(C)c(C=Nc3ccc4[nH]c(=O)[nH]c4c3)c2=O)cc1C	21µM*	-8%	?	-14%	5%
Cc1ccccc1CNC(=O)c1ccc2c(c1)c(C)c(C)n2C	?	-13%	?	nt	11%
